Here are results for 108 compounds from ChEMBL document CHEMBL4513216, “Probing the Open Global Health Chemical Diversity Library for Multistage-Active Starting Points for Next-Generation Antimalarials” (ACS Infect Dis, 2020).

Each structure is given as a SMILES string. Hit rate of the full screen: of about 69,000 compounds, about 8,600 (12%) showed an effect of 50% or more. For the sample, strong results were picked, then their nearest neighbours and some compounds at random.

The test has as its system Plasmodium berghei. Briefly: Screen against P. berghei liver stage (PbLuc), transformed with Luciferase, at 10uM. It counts as functional, HepG2. The settings on record: tested at 10 uM.
Consider `CCN(Cc1noc(CC(C)C)n1)Cc1cccc(F)c1O`, for which the INHIBITION is on record as 45.2%.

`CCOc1ccccc1OC1CCN(C(=O)c2cnsn2)CC1`: the INHIBITION came to 21.5%. Consider `Cc1ccccc1CNC(=O)CN1CCCC(Cc2nccn2C)C1` (stereo not drawn), for which the INHIBITION worked out at -50.8%. In the case of `O=C(NCC(F)(F)F)c1ccc(-c2ccco2)[nH]c1=O`, the INHIBITION was 14.4%. Turning to `Cc1cnc(CN(C)C2CCN(Cc3ccc(Cl)s3)C2)o1` (stereo not drawn), the INHIBITION amounted to 60%. In the case of `Cc1cc(S(=O)(=O)N(CCO)C2CC2)ccc1F`, the INHIBITION was determined as 26.1%. On to `COC(=O)c1ccc(NS(=O)(=O)c2cnc(NC(C)=O)s2)cc1`, for which the INHIBITION is recorded as 1.86%. For `O=c1oc2ccccc2n1CCN(CC1CCOC1)C1CC1` (stereo not drawn) the value was 51.3%; for `N#Cc1ccc(C(=O)N2CCn3cc(CN4CCCCC4)nc3C2)cc1`, 52%.

Turning to `CC(=O)N(Cc1ncc(C(C)C)o1)C1CCN(Cc2cc(C)no2)C1` (stereo not drawn), the INHIBITION was found to be 13.95%.

In the case of `Cc1ncc(C(=O)N2CC[C@@]3(O)CCN(C(=O)N(C)C)C[C@H]3C2)cn1`, the INHIBITION stood at 37.8%. For the compound `COc1ccc(N(c2ccccc2)c2ccc(C(=O)O)s2)cc1`, the INHIBITION is 66.4%. The value for `CN(Cc1noc(C(C)(C)C)n1)Cc1ccccc1N1CCCC1` was -2.92%; that for `CCOCC(=O)N1CCC(C2CCN(Cc3ccc(Cl)cc3)C2)CC1` (stereo not drawn) was 26.9%. Regarding `Cc1nccn1CCC1CCN(c2ccncn2)CC1`, the INHIBITION is recorded as 35.8%. For `Cc1nc(C2CCNC2)nc2c1CCC(=O)N2CC(C)C` (stereo not drawn) the value was 25.65%.

Consider `CCC(C)N(Cc1sccc1C)C(=O)c1ccc(S(C)(=O)=O)cc1` (stereo not drawn), for which the INHIBITION is 20.3%. With `Cc1nn(C)c(C)c1C1CCCN1C(=O)c1ccc(N(C)C)nn1` (stereo not drawn), the INHIBITION worked out at -71.1%. `CCOCC(O)CN1CCN(C(=O)Cc2ccc3c(c2)CCO3)CC1` (stereo not drawn): the INHIBITION is 9.25%. Take `CN(C)Cc1cn(CC2CCCN(c3nccc4occc34)C2)nn1` (stereo not drawn): the INHIBITION is recorded as 34.9%. `CN1CC(=O)N(c2cnn(C)c2)CC12CCN(Cc1nccn1C)C2` (stereo not drawn): the INHIBITION is 11.8%. With `CSCC(=O)Nc1cccc(Oc2ccccn2)c1`, the INHIBITION is given as -9.93%. In the case of `O=C(COCc1ccccc1)NCc1ccc(O)c(F)c1`, the INHIBITION is reported as -7.93%. For `O=C(c1ccccc1)N1CC[C@H]2C[C@@H](c3nccs3)O[C@@H]2C1` the value was -22.5%. Take `CC(=O)NC1CCCN(C(=O)NCc2cc[nH]n2)C1` (stereo not drawn): the INHIBITION is 31.9%. With `CC(C)c1noc(CN2CCN(C(=O)c3cccc(F)c3)CC2)n1`, the INHIBITION is -31.5%. With `Cc1csc(CN2CCC3(CC2)COC(COc2ccccn2)C3)n1` (stereo not drawn), the INHIBITION is listed as 47.5%. Consider `CC(=O)Nc1ccc(CCC2(NC(=O)C3CC3)CCCCC2)cn1`, for which the INHIBITION stood at 59.2%.

As for `CCc1nc(C2CCCN(C(=O)c3ccc(Cl)cc3)C2)no1` (stereo not drawn), the INHIBITION is reported as 23.4%. Turning to `CCC(c1nc(C(C)C)nn1-c1ccccn1)n1cccn1` (stereo not drawn), the INHIBITION is recorded as 38.8%. On to `CN1CCCN(C(=O)c2cc(CN(C)CCc3ccccc3)on2)CC1`, for which the INHIBITION was determined as 53.3%.

Regarding `Cc1c(Br)c(C(=O)NC(C)c2ccccc2)nn1C` (stereo not drawn), the INHIBITION is reported as -38.2%. Regarding `CCC(C)N(Cc1cccnc1)C(=O)c1ncccc1O` (stereo not drawn), the INHIBITION was 39.9%.

With `Cc1cc(C(=O)N2CCN(C)CC2)nn1CC(=O)NCc1ccccn1`, the INHIBITION is given as 1.95%. On to `CC(C)OCCOCc1cccc(NC(=O)NCC(=O)N(C)C)c1`, for which the INHIBITION is 44.4%. Regarding `Cc1cccc(C2CCN(S(=O)(=O)c3cn(C)cn3)CC2)n1`, the INHIBITION was found to be -41.8%. Consider `CN(C)CCN(Cc1ccc(Cl)cc1)C(=O)c1cnccn1`, for which the INHIBITION is 68.3%. As to `CN(C)C(C(=O)NCc1cc(C(C)(C)C)n[nH]1)c1ccc(F)cc1` (stereo not drawn), the INHIBITION stood at 50.2%. With `Cc1cc(CN2CCN(C(=O)NC(C)c3cccs3)CC2)on1` (stereo not drawn), the INHIBITION was 38.9%. As for `CN(C)CCCNC(=O)C1CC(=O)N(c2n[nH]c3cccc(F)c23)C1` (stereo not drawn), the INHIBITION was 14.6%.

`Cc1cnn(C(C)C(=O)NCC2CCN(c3cnn(C)c(=O)c3)CC2)c1` (stereo not drawn): the INHIBITION is on record as -9.08%. `Cc1nc[nH]c1CN(C)Cc1cnn(-c2ccc(F)cc2)c1`: the INHIBITION was -5.22%.

For the compound `CN(C)C(=O)c1nn(C)c2c1CN(Cc1cccs1)C2`, the INHIBITION was -6.23%. Consider `c1ccc(CO[C@H]2CO[C@@]3(CCN(Cc4ccoc4)C3)C2)nc1`, for which the INHIBITION is listed as 14.2%. The value for `Cc1cccc(CNCc2ccc(NC(=O)NC(C)C)cc2)c1` was 47.1%; that for `Cc1ccc(CN2CCOC3(CCCN(c4cccc(F)c4)C3)C2)o1` (stereo not drawn) was 81.2%. For `Fc1cccc(-c2nnn3c2COCC(CNCc2nccs2)C3)c1` (stereo not drawn), the INHIBITION is given as 47.5%.

As to `CCCc1cc(CNC2CCN(c3nc4ccccc4s3)CC2)on1`, the INHIBITION is on record as 67.8%. For `CCn1cnnc1CNS(=O)(=O)N1CCCC1c1ccco1` (stereo not drawn) the value was -120%. The value for `COCCN1CCC2(COCc3cnc(-c4ccccc4)nc32)C1` (stereo not drawn) was 6.79%. In the case of `Cc1nc(C)n(CC2CCCN(c3ccc(C#N)cn3)C2)n1` (stereo not drawn), the INHIBITION is reported as -10.6%.

Turning to `Cc1ccc(-n2c(SCC(=O)O)nnc2-c2ccccc2)cc1`, the INHIBITION is -12.9%. The value for `Cc1cc(C)c2nc(CN3CCC(CN)C3)cc(O)c2c1` (stereo not drawn) was -8.75%; that for `Cc1ccc(SCCCNC(=O)c2cn(C3CCC(N)CC3)nn2)cc1` (stereo not drawn) was -164%; that for `COc1ccccc1-n1c(O)cc(C)c(C#N)c1=O` was 39.1%. For `CCc1cc(N2CCC(NCc3ccc(C)o3)CC2)ncn1` the value was -24.9%. Turning to `CC1N(CC2CC2)C(=O)COC12CCN(Cc1nccs1)CC2` (stereo not drawn), the INHIBITION was 31.8%. As to `Cc1cnn(CC(C)NCc2nc(-c3ccccn3)no2)c1` (stereo not drawn), the INHIBITION amounted to 56.1%. For `Cc1ncccc1NC(=O)[C@@H]1CCO[C@@H]2CCN(c3ccccc3)C[C@@H]21` the value was 41.4%. The value for `CC(=O)Nc1ccc(C(=O)N2CCSCC2c2ccc(C)o2)cc1` (stereo not drawn) was -14.3%; that for `Cc1ccnc(NC(=O)CCNC(=O)c2ccccc2Cl)c1` was 30.2%. Regarding `Cc1ccc(C(=O)NCC(O)c2cccc(F)c2)c(=O)[nH]1` (stereo not drawn), the INHIBITION worked out at 52.5%. Regarding `CNS(=O)(=O)c1cccc(C(C)NCc2cccc(O)c2)c1` (stereo not drawn), the INHIBITION is 50.8%. As for `CCOCCC(=O)Nc1cc(C(N)=O)ccc1N1CCCC(C)C1` (stereo not drawn), the INHIBITION stood at 73%. For `Cn1cnc2cc(NC(=O)c3n[nH]c4c3CCC4)ccc21` the value was -136%; for `COc1ccccc1C1CC(=O)Nc2c1c(=O)[nH]n2C1CCCC1` (stereo not drawn), 11.7%; for `CC(=O)N1CCC2(CC1)C(=O)N(CC1CC1)c1ccccc12`, 1.56%. Turning to `O=C(c1ccc(O)cn1)N1CCOC(c2ccc(Cl)c(Cl)c2)C1` (stereo not drawn), the INHIBITION amounted to -19.2%.

Consider `O=C(c1ccnnc1)N1CCN2C[C@H](Oc3cccc(F)c3)C[C@H]2C1`, for which the INHIBITION is on record as 26.1%. Turning to `O=C(C1CCC1)N1C2CCC(O)(CC2)C1CN1CCOCC1` (stereo not drawn), the INHIBITION was 16.2%.

Regarding `CNc1cc(CNC(=O)c2cccnc2)nc(-c2ccncc2)n1`, the INHIBITION is on record as 27.8%. For `c1c[nH]c(CN2CCCC(Cc3ccc(NC4CCCC4)nn3)C2)n1` (stereo not drawn), the INHIBITION is -3.02%. In the case of `Cc1cc(C)n(-c2ccc(N3CCC(O)CC3)nc2)n1`, the INHIBITION is on record as 50.5%.

`COc1ccc(CNC(=O)Nc2cccnc2N2CCCC2)cc1`: the INHIBITION amounted to 19.2%. Take `Fc1cccc(CN2CCOCC3(CCN(C4CCOCC4)C3)C2)c1` (stereo not drawn): the INHIBITION was found to be 58.1%.

For the compound `CC1=C(C(=O)NCCc2n[nH]c3c2CCCC3)C(C)NC(=O)N1` (stereo not drawn), the INHIBITION turned out to be -22.3%. With `COc1cccc(S(=O)(=O)NC2CNC(=O)C2)c1` (stereo not drawn), the INHIBITION is given as -12.2%. As to `Cc1cnc(CN2CCCC(c3cc(C)[nH]n3)C2)cn1` (stereo not drawn), the INHIBITION is 35.9%. Consider `CNc1nccc(-c2cnc3sc(C)c(C)n3c2=O)n1`, for which the INHIBITION stood at -4.82%. Consider `CCc1[nH]nc(NC(=O)c2cc[nH]n2)c1C`, for which the INHIBITION is 0.342%. Regarding `CCn1cc(CNCCNc2ncc(Cl)cc2Cl)cn1`, the INHIBITION is recorded as 15.7%. For `CC(C)NC(=O)c1nnn(-c2cccc(F)c2)c1C1CC1`, the INHIBITION turned out to be -18.9%. As to `O=C(NCC1(CO)CC1)NC(c1nccs1)C1CC1` (stereo not drawn), the INHIBITION is -10.8%.

For `CN(Cc1ccco1)[C@@H]1CN(Cc2ccc(F)cc2)C[C@@H]2CCCO[C@@H]21`, the INHIBITION turned out to be 31.8%. For `CN(Cc1ccc2c(c1)OCCO2)c1ncc(S(N)(=O)=O)s1` the value was 54.4%. In the case of `CC(C)(C)n1ncc2c(=O)n(CC(=O)NCc3ccccc3Cl)cnc21`, the INHIBITION is 71.4%.

Turning to `O=C(O)CCc1cc2n(n1)CCCN(C(=O)c1ccc(F)cc1F)C2`, the INHIBITION stood at -13.5%. For the compound `O=C1NCCCc2[nH]c(C3CCN(C(=O)C4CC4)CC3)nc21`, the INHIBITION is recorded as 10.4%. Take `CN1CCC(c2nnc(CN3CCCCC3)n2C)CC1`: the INHIBITION was determined as 25.4%. As to `Cn1cc(C(=O)NCC2CCN(C(=O)NC3CCCCC3)CC2)cn1`, the INHIBITION amounted to -3.7%. The value for `CN(C1CCN(c2ccccn2)CC1)S(=O)(=O)c1cccs1` was 33%; that for `CN1CCN(CC2CCN(C(=O)CCC3CCCCC3)CC2)CC1` was 21%.

As for `Cc1ccc(N2CC[C@H]3O[C@H](C(=O)NCc4ccco4)CC[C@H]32)nn1`, the INHIBITION was found to be 31.1%.

Regarding `Cc1cc(CNc2cc(Cl)ccc2OCCS(C)(=O)=O)no1`, the INHIBITION is 48.1%. Take `CN(C)C(=O)CC1CC2(CCN(Cc3ccsc3)CC2)c2ccccc21` (stereo not drawn): the INHIBITION was determined as 64.2%.

Turning to `CCCc1cc(=O)[nH]c(-c2cccc(CN3CCCCCC3)c2)n1`, the INHIBITION was found to be 43.9%. For `CSCC(=O)N[C@H]1CN(CC2CCOCC2)C[C@@H]1c1ccccc1`, the INHIBITION was -69.6%. For the compound `CCN(CC)Cc1ccc(C(=O)N2CCCC2Cn2cc(C)cn2)o1` (stereo not drawn), the INHIBITION was -4.3%. Turning to `O=C(NCC1CCCO1)c1nc2c(s1)CCCN2c1ncccn1` (stereo not drawn), the INHIBITION is on record as -4.32%. Consider `CN(CCc1ccncc1)C(=O)c1sccc1OC(F)F`, for which the INHIBITION amounted to -2.97%.

`OC(CNC1CCSCC1)c1cccc(OCc2ccccc2)c1` (stereo not drawn): the INHIBITION is listed as 44.5%. For the compound `Cc1cnn(C2CCCN(C(=O)CCc3c(C)noc3C)C2)c1` (stereo not drawn), the INHIBITION is listed as 16.8%. For the compound `COc1nccnc1N1CCCC2(C1)C(=O)N(C)c1ccccc12` (stereo not drawn), the INHIBITION was -60.7%. `CC(=O)N1CCC(NC(=O)N(C)Cc2c(C)noc2C)CC1`: the INHIBITION was found to be -35.61%. Take `O=C(c1n[nH]c(=O)c2ccccc12)N1CCCCC1c1ccn[nH]1` (stereo not drawn): the INHIBITION is 40.9%. For `CC(C)(O)CNC(=O)NCc1nccn1CCc1ccccc1` the value was -4.63%. In the case of `Cc1csc(C2CCCCN2C(=O)c2cc(C(C)C)[nH]n2)n1` (stereo not drawn), the INHIBITION amounted to 70.8%. Regarding `CCN(CC)C(=O)Cn1ccc2cc(NC(C)=O)ccc21`, the INHIBITION was -37.31%.
